The record followed here is PubChem BioAssay (Tox21).

Results filed as inconclusive are left out. Unmarked numbers belong to inactive results. The source made the active and inactive calls. The call rests on the fitted dose curve; in most records, active means well fitted curve in the direction sought with a large enough effect in the repeat runs; inconclusive means weak or mixed curves; inactive means no such curve, though single readings can be large; an effect the other way counts as inactive or inconclusive.
On the % scale 0 is the no-effect control and ±100 the full control effect.

Aryl hydrocarbon receptor (Homo sapiens), sequence (P35869 whole entry, looked up): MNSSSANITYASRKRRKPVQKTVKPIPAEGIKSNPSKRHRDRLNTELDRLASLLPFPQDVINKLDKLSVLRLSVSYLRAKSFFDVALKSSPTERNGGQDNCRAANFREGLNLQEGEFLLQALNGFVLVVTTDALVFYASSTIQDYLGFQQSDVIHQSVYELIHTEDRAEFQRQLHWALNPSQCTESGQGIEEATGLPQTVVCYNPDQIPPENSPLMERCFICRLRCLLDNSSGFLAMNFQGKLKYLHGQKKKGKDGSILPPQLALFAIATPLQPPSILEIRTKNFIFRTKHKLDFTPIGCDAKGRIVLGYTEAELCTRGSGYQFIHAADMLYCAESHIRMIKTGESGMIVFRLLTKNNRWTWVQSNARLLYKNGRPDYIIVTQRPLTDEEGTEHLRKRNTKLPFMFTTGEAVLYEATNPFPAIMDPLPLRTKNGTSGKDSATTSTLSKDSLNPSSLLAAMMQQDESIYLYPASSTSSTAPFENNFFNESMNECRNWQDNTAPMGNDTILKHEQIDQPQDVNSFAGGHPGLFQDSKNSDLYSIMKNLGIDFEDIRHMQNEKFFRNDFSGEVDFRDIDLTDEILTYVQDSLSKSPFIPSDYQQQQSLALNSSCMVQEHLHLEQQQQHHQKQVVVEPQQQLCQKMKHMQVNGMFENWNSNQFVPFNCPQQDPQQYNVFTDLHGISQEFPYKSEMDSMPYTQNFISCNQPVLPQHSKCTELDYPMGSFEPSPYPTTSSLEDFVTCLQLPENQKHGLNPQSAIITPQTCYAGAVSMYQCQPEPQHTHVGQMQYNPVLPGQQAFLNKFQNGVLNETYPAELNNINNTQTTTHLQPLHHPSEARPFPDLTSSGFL

Test system in one experiment: not listed separately
Kind of experiment: qHTS assay to identify aromatase inhibitors - cell viability counter screen (AID 743084).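 Further: cells stimulated with testosterone during compound exposure; nearly all actives have a fitted effect of over 55% in size.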 Particulars: MCF-7 aro ERE viability, CellTiter-Fluor, 24 h; series mostly up to 70.3 µM; activity change, negative = cytotoxicity: at the top concentration.
As for `CCOC(=O)NC(O)C(Cl)(Cl)Cl` (stereo not given), the “activity change, negative = cytotoxicity” value is 3.54%.
Still for that read-out and setting: next, `O=C(O)C(F)(F)C(F)(F)C(F)(F)C(F)(F)C(F)(F)C(F)(F)C(F)(F)C(F)(F)F`: -1.72%; `CC(Cc1ccccc1)NCc1ccccc1Cl` (stereo not given): -16.5%.
As to `COC(=O)Cc1ccccc1`, the “activity change, negative = cytotoxicity” value is 4.74%.
Still for that read-out and setting: next, `C=CC(=O)OCC`: 5.66% [at 95 µM]; `CC(Oc1cc(Cl)c(Cl)cc1Cl)C(=O)O` (stereo not given): 5.6%; `CC(Oc1cccc(Cl)c1)C(=O)O` (stereo not given): 21.2%.
Same read-out and setting: the value for `CCOP(=O)(SC(C)CC)N1CCSC1=O` (stereo not given) was 3.92%; that for `CCC(C)(C)O` was 0.935%; that for `CC1(C)CC(=O)CC(C)(C)N1[O]` was 11.3%.
Consider `CC(Cl)C(=O)O` (stereo not given), for which the “activity change, negative = cytotoxicity” value is -2.12% [at 95 µM].
With `C=CCN1C[C@H](C)N([C@H](c2ccc(C(=O)N(CC)CC)cc2)c2cccc(OC)c2)C[C@H]1C`, the “activity change, negative = cytotoxicity” value is 0.743%.
On the same count and under the same terms, the value for `CC(=O)NNc1ccccc1` was 11.7%.
Turning to `C[N+]1(CCF)[C@@H]2CC[C@H]1CC(OC(=O)C(O)(c1ccccc1)c1ccccc1)C2` (stereo not given in full), the “activity change, negative = cytotoxicity” value was 6.98%.
Same read-out and setting: next, `CC(C)C1(C)N=C(c2ncccc2C(=O)O)NC1=O` (stereo not given): -0.873%; `CCOC(=O)c1cncn1C(C)c1ccccc1` (stereo not given): 21.7% [at 32.5 µM].
Regarding `NC(=S)c1c(Cl)cccc1Cl`, the “activity change, negative = cytotoxicity” value is 8%.
Same read-out and setting: the value for `O=S(=O)(c1ccccc1)c1ccccc1` was 2.93%.
On the same count and under the same terms, the value for `CCOc1cccc(C2(N3CCN(c4ccccc4)CC3)CCC(C)CC2)c1` (stereo not given) was 9.66%; that for `C[C@H](N)[C@H](O)c1ccc(O)c(O)c1` was -0.731%.
Still for that read-out and setting: next, `N#CC(C#N)=Cc1ccc(O)c(O)c1`: -11.9%; `C=CC(C)(CCC=C(C)C)OC(=O)c1ccccc1N` (stereo not given): 1.35% [at 95 µM]; `CCCCCCCCCCCCCCCl`: 2.48% [at 95 µM].
As for `NCCc1cc(O)c(O)cc1O`, the “activity change, negative = cytotoxicity” value was -19.5%.
Still for that read-out and setting: next, `CCCN(CCC)C(=O)Cc1c(-c2ccc(Cl)cc2)nc2ccc(Cl)cn12`: -2.13%.
In the case of `O=C(NC(=O)c1cc(F)c(F)cc1Cl)Nc1cc(F)ccc1N1CCC(C(=O)O)CC1`, the “activity change, negative = cytotoxicity” value was 13%.
Take `Cc1nc(N(C)C)nc(OC(=O)N(C)C)c1C`: the “activity change, negative = cytotoxicity” value was 2.38%.
Consider `C[C@H]1[C@@H]2Cc3ccc(O)cc3[C@@]1(C)CCN2C`, for which the “activity change, negative = cytotoxicity” value was 7.17% [at 260 µM].

A further experiment has as its target Aryl hydrocarbon receptor (Homo sapiens) (UniProt P35869). Description: qHTS assay to identify small molecule that activate the aryl hydrocarbon receptor (AhR) signaling pathway (AID 743085).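 Further: HG2L7.5c1 human HepG2 liver cells with stably integrated DRE-driven firefly reporter; nearly all actives have a fitted effect of over 15% in size.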 Particulars: HepG2 AhR-luc (HG2L7.5c1), luciferase, 24 h; series mostly up to 70.3 µM; activation: at the top concentration. An outline of the steps: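 24 h compound exposure, 37C, HepG2-derived HG2L7.5c1 cells with DRE-responsive luciferase. Readouts: fluorescence viability, then luminescence at room temperature after 30 min.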
Take `O=C(O)C(F)(F)C(F)(F)C(F)(F)C(F)(F)C(F)(F)C(F)(F)C(F)(F)C(F)(F)F`: the “activation” value is 2.92%.
As for `O=S(=O)(Cl)Cl`, the “activation” value is -2.06%.
Same read-out and setting: next, `COC(=O)Cc1ccccc1`: -0.337%; `C=CC(=O)OCC`: -1.46% [at 95 µM]; `CC(Oc1cc(Cl)c(Cl)cc1Cl)C(=O)O` (stereo not given): -0.697%.
On the same count and under the same terms, the value for `CC(Oc1cccc(Cl)c1)C(=O)O` (stereo not given) was 0.62%; that for `CC1(C)CC(=O)CC(C)(C)N1[O]` was -0.51%.
On the same count and under the same terms, the value for `CC(Cl)C(=O)O` (stereo not given) was 0.849% [at 95 µM].
Take `C=CCN1C[C@H](C)N([C@H](c2ccc(C(=O)N(CC)CC)cc2)c2cccc(OC)c2)C[C@H]1C`: the “activation” value was -2.18%.
On the same count and under the same terms, next, `CC(=O)NNc1ccccc1`: 2.32%; `C[N+]1(CCF)[C@@H]2CC[C@H]1CC(OC(=O)C(O)(c1ccccc1)c1ccccc1)C2` (stereo not given in full): -0.826%; `CC(C)C1(C)N=C(c2ncccc2C(=O)O)NC1=O` (stereo not given): -0.782%.
Take `CCOC(=O)c1cncn1C(C)c1ccccc1` (stereo not given): the “activation” value is -0.395% [at 32.5 µM].
As to `NC(=S)c1c(Cl)cccc1Cl`, the “activation” value was 3.42%.
Consider `O=S(=O)(c1ccccc1)c1ccccc1`, for which the “activation” value is -0.885%.
For `CC(C)(C)NCC(O)c1cc(Cl)c(N)c(C(F)(F)F)c1` (stereo not given), the “activation” value was 8.62%.
On to `C[C@H](N)[C@H](O)c1ccc(O)c(O)c1`, for which the “activation” value was 1.97%.
Regarding `N#CC(C#N)=Cc1ccc(O)c(O)c1`, the “activation” value was 7.42%.
On the same count and under the same terms, the value for `CN1C(=O)CN=C(c2ccccc2)c2cc([N+](=O)[O-])ccc21` was 1.76%; that for `NCCc1cc(O)c(O)cc1O` was -0.609%.
Still for that read-out and setting: next, `O=C(NC(=O)c1cc(F)c(F)cc1Cl)Nc1cc(F)ccc1N1CCC(C(=O)O)CC1`: -0.449%; `Cc1nc(N(C)C)nc(OC(=O)N(C)C)c1C`: -0.245%.

Test system in another experiment: not listed separately
Kind of experiment: qHTS assay to identify small molecule that activate the aryl hydrocarbon receptor (AhR) signaling pathway - cell viability counter screen (AID 743086). Further: nearly all actives have a fitted effect of over 45% in size. Further: potency means the concentration at half of the fitted maximal effect.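 On viability change, negative = cytotoxic: HepG2 liver cells carrying the AhR DRE luciferase reporter.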 The settings on record: HepG2-AhR-luc viability, CellTiter-Fluor, 24 h; series mostly up to 70.3 µM; viability change, negative = cytotoxic: at the top concentration. Summed up:
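HepG2-AhR-luc (HG2L7.5c1) cells, 4000/well, treated 24 h at 37 C with compound; viability measured as CellTiter-Fluor fluorescence after 30 min in the same wells as the luciferase read.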
As to `CCOC(=O)NC(O)C(Cl)(Cl)Cl` (stereo not given), the “viability change, negative = cytotoxic” value is -0.115%.
For the molecule `O=C(O)C(F)(F)C(F)(F)C(F)(F)C(F)(F)C(F)(F)C(F)(F)C(F)(F)C(F)(F)F`, the “viability change, negative = cytotoxic” value was -12.6%.
Regarding `CC(Cc1ccccc1)NCc1ccccc1Cl` (stereo not given), the “viability change, negative = cytotoxic” value is -3.22%.
`O=S(=O)(Cl)Cl`: the “viability change, negative = cytotoxic” value was 23.4%.
Turning to `O=C(N/N=C/c1ccc([N+](=O)[O-])o1)c1cc([N+](=O)[O-])cc([N+](=O)[O-])c1O`, the Potency was 29.8 µM (active).
For the molecule `COC(=O)Cc1ccccc1`, the “viability change, negative = cytotoxic” value was 11.5%.
As for `C=CC(=O)OCC`, the “viability change, negative = cytotoxic” value is 0.795% [at 95 µM].
Regarding `CC(Oc1cc(Cl)c(Cl)cc1Cl)C(=O)O` (stereo not given), the “viability change, negative = cytotoxic” value is 2.9%.
Same read-out and setting: the value for `CCOP(=O)(SC(C)CC)N1CCSC1=O` (stereo not given) was 4.81%; that for `CCC(C)(C)O` was 0.56%.
As for `CC1(C)CC(=O)CC(C)(C)N1[O]`, the “viability change, negative = cytotoxic” value is -6.67%.
Consider `CC(Cl)C(=O)O` (stereo not given), for which the “viability change, negative = cytotoxic” value is -6.08% [at 95 µM].
Turning to `C=CCN1C[C@H](C)N([C@H](c2ccc(C(=O)N(CC)CC)cc2)c2cccc(OC)c2)C[C@H]1C`, the “viability change, negative = cytotoxic” value is -12.1%.
As to `CC(=O)NNc1ccccc1`, the “viability change, negative = cytotoxic” value is -7.22%.
Still for that read-out and setting: the value for `C[N+]1(CCF)[C@@H]2CC[C@H]1CC(OC(=O)C(O)(c1ccccc1)c1ccccc1)C2` (stereo not given in full) was 0.533%; that for `CC(C)C1(C)N=C(c2ncccc2C(=O)O)NC1=O` (stereo not given) was -2.81%.
Still for that read-out and setting: the value for `CCOC(=O)c1cncn1C(C)c1ccccc1` (stereo not given) was 7.33% [at 32.5 µM]; that for `NC(=S)c1c(Cl)cccc1Cl` was 0.948%.
Still for that read-out and setting: the value for `O=S(=O)(c1ccccc1)c1ccccc1` was 23.4%.
Regarding `CCOc1cccc(C2(N3CCN(c4ccccc4)CC3)CCC(C)CC2)c1` (stereo not given), the “viability change, negative = cytotoxic” value is 9.67%.
As to `C[C@H](N)[C@H](O)c1ccc(O)c(O)c1`, the “viability change, negative = cytotoxic” value was -0.275%.
The same measure, in the same setting: next, `N#CC(C#N)=Cc1ccc(O)c(O)c1`: -13.2%.
Turning to `C=CC(C)(CCC=C(C)C)OC(=O)c1ccccc1N` (stereo not given), the “viability change, negative = cytotoxic” value is 6.38% [at 95 µM].
Consider `CCCCCCCCCCCCCCCl`, for which the “viability change, negative = cytotoxic” value was -1.61% [at 95 µM].
Still for that read-out and setting: the value for `CN1C(=O)CN=C(c2ccccc2)c2cc([N+](=O)[O-])ccc21` was -18.9%; that for `NCCc1cc(O)c(O)cc1O` was -17.4%; that for `CCCN(CCC)C(=O)Cc1c(-c2ccc(Cl)cc2)nc2ccc(Cl)cn12` was -6.01%.
On the same count and under the same terms, next, `O=C(NC(=O)c1cc(F)c(F)cc1Cl)Nc1cc(F)ccc1N1CCC(C(=O)O)CC1`: 15.7%; `Cc1nc(N(C)C)nc(OC(=O)N(C)C)c1C`: 4.94%; `C[C@H]1[C@@H]2Cc3ccc(O)cc3[C@@]1(C)CCN2C`: 2.11% [at 260 µM].
